The values that follow come from PubChem BioAssay (NCATS).

Molecules are shown by their SMILES. Inconclusive results are not listed. Entries that show only a call come without a potency. The source made the active and inactive calls. The call rests on the fitted dose curve; in most records, active means well fitted inhibition curve with a large enough effect; inconclusive means small, poorly fitted or top-dose-only effect; inactive means flat fitted curve, though single readings scatter. Bridge positions count the residues as written; N and C are the ends. Square brackets hold non-standard residues; d marks the D form. Peptide text beside a SMILES is read from it. * marks the point of attachment. Ileψ(thiazoline)Cys = CC[C@H](C)[C@H](N)C1=N[C@H](C(=O)*)CS1; d(aIle) = CC[C@H](C)[C@@H](N)C(=O)O; dOrn = NCCC[C@@H](N)C(=O)O
Potency means the concentration at half of the fitted maximal effect.

One test relates to DFO2036. Put plainly: qHTS profiling for inhibitors of Plasmodium falciparum proliferation (AID 504749). Further: nearly all actives have a fitted effect of over 60% in size. Conditions: P. falciparum in erythrocytes, SYBR Green DNA, 72 h; series mostly up to 12.8 µM. Put shortly: (§1)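 Three-day growth assay of blood-stage parasites in erythrocytes (0.3% parasitemia, 2.5% hematocrit) at 37 C, 5% CO2, quantified by SYBR Green DNA staining after overnight detergent lysis.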
A general note: qHTS replaces the single test concentration by a dilution series.
Take `CN(C/C=C\c1ccccc1)Cc1cccc2ccccc12`: the Potency result was “inactive”.

`CCN(CCCCOC(=O)c1ccc(OC)c(OC)c1)[C@@H](C)Cc1ccc(OC)cc1`: the Potency entry is “inactive”. Still for that read-out and setting: in the case of `C[C@H](C(=O)O)c1cccc(Oc2ccccc2)c1` it was “inactive”; in that of `CC1(C)[C@@H](OC(=O)CCC(=O)O)CC[C@@]2(C)[C@H]1CC[C@@]1(C)[C@H]2C(=O)C=C2[C@H]3C[C@](C)(C(=O)O)CC[C@]3(C)CC[C@@]21C`, “inactive”.

With `CCOC(=O)O[C@@H](C)OC(=O)[C@@H]1N2C(=O)[C@@H](NC(=O)[C@@H](N)c3ccccc3)[C@H]2SC1(C)C`, the Potency entry was “inactive”. As for `Cc1ccsc1/C=C\C1=NCCCN1C`, the Potency result was “inactive”. Regarding `CC[C@H](C)[C@H](N)C1=N[C@H](C(=O)N[C@@H](CC(C)C)C(=O)N[C@@H](CCC(=O)O)C(=O)N[C@@H](C(=O)N[C@H]2CCCCNC(=O)[C@@H](CC(N)=O)NC(=O)[C@@H](CC(=O)O)NC(=O)[C@@H](Cc3cnc[nH]3)NC(=O)[C@@H](Cc3ccccc3)NC(=O)[C@@H]([C@@H](C)CC)NC(=O)[C@@H](CCCN)NC2=O)[C@@H](C)CC)CS1` ({Ileψ(thiazoline)Cys}-LE[d(aIle)]K[dOrn][d(aIle)][dF][dH][dD][dN]; lactam 4-C), the Potency result was “inactive”.

With `O=C(O)COCCN1CCN([C@@H](c2ccccc2)c2ccc(Cl)cc2)CC1`, the Potency result is “inactive”.

Turning to `Clc1ccc([C@H](Cn2ccnc2)OCc2c(Cl)cccc2Cl)c(Cl)c1`, the Potency is 3.55 µM (active).

For the molecule `CC[C@H](CO)NCCN[C@@H](CC)CO`, the Potency result was “inactive”.

Another test concerns DIV14. The test is described as above. Conditions: P. falciparum in erythrocytes, SYBR Green DNA, 72 h; series mostly up to 12.8 µM. In outline:
as §1
As for `C[C@H](CCC(=O)O)[C@H]1CC[C@@H]2[C@@H]3[C@@H](O)C[C@H]4C[C@@H](O)CC[C@@]4(C)[C@H]3CC[C@@]21C`, the Potency result was “inactive”. Same read-out and setting: in the case of `CN(C/C=C\c1ccccc1)Cc1cccc2ccccc12` it was “inactive”; in that of `CCC(=O)OCC(=O)[C@@]1(OC(=O)CC)[C@H](C)C[C@@H]2[C@@H]3[C@H]([C@@H](O)C[C@@]21C)[C@]1(C)C=CC(=O)C=C1C[C@@H]3Cl`, 5.1 µM (active); in that of `C[C@H](C(=O)O)c1cccc(Oc2ccccc2)c1`, “inactive”. Same read-out and setting: under `CC1(C)[C@@H](OC(=O)CCC(=O)O)CC[C@@]2(C)[C@H]1CC[C@@]1(C)[C@H]2C(=O)C=C2[C@H]3C[C@](C)(C(=O)O)CC[C@]3(C)CC[C@@]21C` stands “inactive”; under `CCOC(=O)O[C@@H](C)OC(=O)[C@@H]1N2C(=O)[C@@H](NC(=O)[C@@H](N)c3ccccc3)[C@H]2SC1(C)C`, “inactive”; under `Cc1ccsc1/C=C\C1=NCCCN1C`, “inactive”. Still for that read-out and setting: under `C#C[C@]1(O)CC[C@@H]2[C@H]3CCC4=CCCC[C@@H]4[C@@H]3CC[C@@]21C` stands “inactive”; under `CC[C@H](C)[C@H](N)C1=N[C@H](C(=O)N[C@@H](CC(C)C)C(=O)N[C@@H](CCC(=O)O)C(=O)N[C@@H](C(=O)N[C@H]2CCCCNC(=O)[C@@H](CC(N)=O)NC(=O)[C@@H](CC(=O)O)NC(=O)[C@@H](Cc3cnc[nH]3)NC(=O)[C@@H](Cc3ccccc3)NC(=O)[C@@H]([C@@H](C)CC)NC(=O)[C@@H](CCCN)NC2=O)[C@@H](C)CC)CS1` ({Ileψ(thiazoline)Cys}-LE[d(aIle)]K[dOrn][d(aIle)][dF][dH][dD][dN]; lactam 4-C), “inactive”. As for `O=C(O)COCCN1CCN([C@@H](c2ccccc2)c2ccc(Cl)cc2)CC1`, the Potency result is “inactive”. Consider `Clc1ccc([C@H](Cn2ccnc2)OCc2c(Cl)cccc2Cl)c(Cl)c1`, for which the Potency was 5.1 µM (active). With `C[C@@H](CNC1CCCCC1)OC(=O)c1ccccc1`, the Potency is 3.61 µM (active). Take `CC[C@H](CO)NCCN[C@@H](CC)CO`: the Potency entry is “inactive”.
